TDP1 cell CPT – qHTS for Inhibitors of human tyrosyl-DNA phosphodiesterase 1 (TDP1): qHTS in cells in presence of CPT | chicken DT40 Tdp1-/-;hTDP1 cells + 20 nM CPT, ATP luminescence, 48 h | Potency, µM (doses to about 46.2 µM), for inactives: top-dose activity change, negative = growth inhibition, actives largely listed as inhibitors | hit rate 12% among 420,000; note: potency is the fitted concentration of half-maximal effect; nearly all actives have a fitted effect of over 55% in size
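Cell growth measured by CellTiter-Glo luminescence after a minimum 48 h, 37 C compound exposure with 20 nM CPT in Tdp1-knockout DT40 cells stably expressing hTDP1, seeded 400/well; qHTS titration format.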
HT1080NT lethal – qHTS for induction of synthetic lethality in tumor cells producing 2HG: qHTS for the HT-1080-NT fibrosarcoma cell line; hit rate 1.6% among 360,000; Potency, µM (series often up to 46.1 µM), for inactives: at the top dose activity, negative = less viability, actives largely listed as cytotoxic; HT-1080-NT fibrosarcoma viability, CellTiter-Glo ATP luminescence, 48 h;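 note: NT is the 2HG producing partner of a matched IDH1 knockdown line; potency is the fitted concentration of half-maximal effect; 0% = DMSO-treated cells and -100% = media-only wells without cells; nearly all actives have a fitted effect of over 55% in size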
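Compounds were tested in concentration-response format on HT-1080-NT cells for 48 hours at 37 degrees C. Cell viability came from CellTiter-Glo luminescence; curves were classified by r2, response magnitude and activity.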
DT40 TDP1 no CPT – qHTS for Inhibitors of human tyrosyl-DNA phosphodiesterase 1 (TDP1): qHTS in cells in absence of CPT | AID 686978, 2013 | DT40 Tdp1-/- hTDP1 cells, no CPT, ATP luminescence, 48 h | Potency, µM (titrated, usually from 46.2 µM), for the others: at the highest dose activity change, negative = growth inhibition, hits mostly inhibitors | hit rate 15% among 420,000; note: potency is the fitted concentration of half-maximal effect; nearly all actives have a fitted effect of over 55% in size
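Cells were dispensed at 400 per well, compounds added by pin tool, plates incubated ≥48 hr at 37 °C, then CellTiter-Glo added for 30 min at room temperature before luminescence reading. Line: DT40 Tdp1-/- complemented with hTDP1; camptothecin omitted.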
HT1080 IDH1KD tx – qHTS for induction of synthetic lethality in tumor cells producing 2HG: qHTS for the HT-1080-IDH1KD cell line | hit rate 2% among 360,000 | Potency, µM (doses to about 46.1 µM), inactives show at the highest dose activity, negative = toxicity, hits mostly cytotoxic | AID 686971, 2013 | HT-1080 IDH1 knockdown viability, ATP luminescence, 48 h;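 note: potency is the fitted concentration of half-maximal effect; 0% = DMSO wells and -100% = cell-free medium wells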
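% activity derives from luminescence (CellTiter-Glo), normalised to DMSO and no-cell wells. HT-1080-IDH1KD cells, 750/well, had 48 h compound exposure at 37 °C.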
IL-1B inflam inh – qHTS for Inhibitors of Inflammasome Signaling: IL-1-beta AlphaLISA Primary Screen; THP-1 LPS/ATP IL-1B secretion, AlphaLISA, 16 h; active compounds read low; activity change, % at 57.5 µM; hit rate 4.7% among 360,000; in the data active = activity change below about -50%; inconclusive = mostly about -30% to -49%
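Secreted IL-1B measured by AlphaLISA bead assay after 16 h compound exposure of THP-1 cells; compounds (final up to 57.5 uM) added 1 h before LPS (250 ng/mL) and ATP (1.25 mM) stimulation; lower signal means less secretion.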
* = called active by the depositor; ! = not confirmed by another sample. Only some compounds are listed: those with a hit (about 19% of all), similar ones and a draw of the others. Unless noted, calls come from the whole dose curve; as a rule, active = well fitted curve in the direction sought with a large enough effect; inconclusive = small, poorly fitted or top-dose-only effect, or another doubt; inactive = no such curve, though single readings can be large; an effect the other way counts as inactive or inconclusive. Unless noted, % is set by controls: 0 for no effect and ±100 for the full control effect.

How did Clc1ccc(C(c2nnnn2C2CCCC2)N2CCSCC2)cc1 (stereo unspecified) do in these assays?
TDP1 cell CPT: -1%; HT1080NT lethal: -10%; DT40 TDP1 no CPT: -17%; HT1080 IDH1KD tx: -24%; IL-1B inflam inh: -62*

How did CCOC(=O)C1CCN(C(=O)c2ccc3c(=O)n4nc(Nc5ccccc5OC)sc4nc3c2)CC1 do in these assays?
TDP1 cell CPT: 26µM*; HT1080NT lethal: -14%; DT40 TDP1 no CPT: 21µM*; HT1080 IDH1KD tx: -11%; IL-1B inflam inh: -52*

Results for O=S(=O)(N/N=C1/CC(c2ccccc2)Oc2ccccc21)c1ccc(Br)cc1 (stereo unspecified) ?
TDP1 cell CPT: inconclusive; HT1080NT lethal: -12%; DT40 TDP1 no CPT: inconclusive; HT1080 IDH1KD tx: -23%; IL-1B inflam inh: 2

Results for C=CC[C@@H](CC(=O)N[C@H](CO)Cc1ccccc1)C(=O)N[C@@H](C)COC(=O)[C@@H](CC=C)CC(=O)OC(C)(C)C ?
TDP1 cell CPT: inconclusive; HT1080NT lethal: 5%; DT40 TDP1 no CPT: -21%; HT1080 IDH1KD tx: 10%; IL-1B inflam inh: 7

Results for CC(C)(C)S(=O)(=O)/C(C#N)=C/c1cccn1S(=O)(=O)c1ccccc1 ?
TDP1 cell CPT: -9%; HT1080NT lethal: 9%; DT40 TDP1 no CPT: 23µM*; HT1080 IDH1KD tx: 15%; IL-1B inflam inh: 22

Results for S=c1nc(-c2ccccc2Br)[nH][nH]1 ?
TDP1 cell CPT: inconclusive; HT1080NT lethal: 7.1µM*; DT40 TDP1 no CPT: -16%; HT1080 IDH1KD tx: 10µM*; IL-1B inflam inh: 33

Results for COc1ccc([C@H]2CC(=O)C=C(c3ccc4c(c3)OCO4)C2)cc1OC ?
TDP1 cell CPT: inconclusive; HT1080NT lethal: -6%; DT40 TDP1 no CPT: inconclusive; HT1080 IDH1KD tx: 1%; IL-1B inflam inh: inconclusive

How did N#CCCn1cc(C=C(C#N)C#N)c(-c2ccc(-c3ccccc3)cc2)n1 do in these assays?
TDP1 cell CPT: inconclusive; HT1080NT lethal: 11%; DT40 TDP1 no CPT: inconclusive; HT1080 IDH1KD tx: 0%; IL-1B inflam inh: 10

Results for Cc1ccc(-c2cc3nc(NCCOc4ccccc4Cl)n(C)c(=O)c3s2)cc1 ?
TDP1 cell CPT: inconclusive; HT1080NT lethal: 4%; DT40 TDP1 no CPT: -21%; HT1080 IDH1KD tx: 9%; IL-1B inflam inh: 12

Results for COc1ccc([N+](=O)[O-])cc1NCc1ccccc1 ?
TDP1 cell CPT: inconclusive; HT1080NT lethal: -11%; DT40 TDP1 no CPT: inconclusive; HT1080 IDH1KD tx: -13%; IL-1B inflam inh: -89*

What do the screens show for `Cc1cccc(N(C(=O)c2snc(C(N)=O)c2N)C(C(=O)NCC2CCCO2)c2ccc3ncccc3c2)c1` (stereo unspecified)?
TDP1 cell CPT: -23%; HT1080NT lethal: -13%; DT40 TDP1 no CPT: inconclusive; HT1080 IDH1KD tx: -3%; IL-1B inflam inh: inconclusive

What do the screens show for `Cc1ccc(C)c(NC(=O)C2CCCN2/C=C/C(=O)C(F)(F)F)c1` (stereo unspecified)?
TDP1 cell CPT: 5%; HT1080NT lethal: 16%; DT40 TDP1 no CPT: -16%; HT1080 IDH1KD tx: 14%; IL-1B inflam inh: 22

What do the screens show for `CSc1ccccc1NC(=O)c1ccccc1C`?
TDP1 cell CPT: -16%; HT1080NT lethal: 1%; DT40 TDP1 no CPT: -14%; HT1080 IDH1KD tx: 3%; IL-1B inflam inh: -28

How did Cc1ccc(CNC(=O)c2oc3ccc(S(=O)(=O)N4CCC(C)CC4)cc3c2C)cc1 do in these assays?
TDP1 cell CPT: inconclusive; DT40 TDP1 no CPT: 16µM*

Results for O=C(CCN1CCOCC1)NC1CCCN(Cc2ccccc2F)C1 (stereo unspecified) ?
TDP1 cell CPT: -9%; HT1080NT lethal: 0%; DT40 TDP1 no CPT: 18%; HT1080 IDH1KD tx: 0%; IL-1B inflam inh: 14

How did CC(C)c1ccc(C2N3CC4([N+](=O)[O-])CN2CC([N+](=O)[O-])(C3)C4(C)C)cc1 (stereo unspecified) do in these assays?
TDP1 cell CPT: 8.2µM*; HT1080NT lethal: 6%; DT40 TDP1 no CPT: inconclusive; HT1080 IDH1KD tx: 0%; IL-1B inflam inh: 15

What do the screens show for `CCOC(=O)CSC1=NC(=O)/C(=C/c2ccc(Br)cc2)S1`?
TDP1 cell CPT: 2.6µM*; HT1080NT lethal: inconclusive; DT40 TDP1 no CPT: 4.1µM*; HT1080 IDH1KD tx: inconclusive; IL-1B inflam inh: -64*

What do the screens show for `COc1ccnc(CSC(N)=Nc2ccc(F)cc2)c1`?
TDP1 cell CPT: inconclusive; HT1080NT lethal: 14%; DT40 TDP1 no CPT: inconclusive; HT1080 IDH1KD tx: 11%; IL-1B inflam inh: -99*

What do the screens show for `Cc1ccc(S(=O)(=O)N2CCCCC2)cc1NC(=O)Cc1cccs1`?
TDP1 cell CPT: -29%; HT1080NT lethal: 2%; DT40 TDP1 no CPT: 3%; HT1080 IDH1KD tx: 4%; IL-1B inflam inh: -1

What do the screens show for `COc1ccc(N2CCN(C(=O)CSc3nc4[nH]ncc4c(=O)n3-c3cccc4ccccc34)CC2)cc1`?
TDP1 cell CPT: 6.5µM*; HT1080NT lethal: -23%; DT40 TDP1 no CPT: 7.3µM*; HT1080 IDH1KD tx: -13%; IL-1B inflam inh: -51*

Results for CCCCNS(=O)(=O)c1cccc(NC(=O)[C@@H]2O[C@H](CO)[C@H](O)[C@H](O)[C@H]2O)c1 ?
TDP1 cell CPT: -9%; HT1080NT lethal: 16%; DT40 TDP1 no CPT: inconclusive; HT1080 IDH1KD tx: -8%; IL-1B inflam inh: -11

How did COc1cccc(C(=O)/C=C/Nc2ccc(S(=O)(=O)Nc3cccc(C(C)=O)c3)cc2)c1 do in these assays?
TDP1 cell CPT: 18µM*; HT1080NT lethal: -8%; DT40 TDP1 no CPT: 16µM*; HT1080 IDH1KD tx: -16%; IL-1B inflam inh: -28

How did CCN1CCN(c2nc(-c3ccccc3)c3ccccc3n2)CC1 do in these assays?
TDP1 cell CPT: inconclusive; HT1080NT lethal: 13µM*; DT40 TDP1 no CPT: inconclusive; HT1080 IDH1KD tx: inconclusive; IL-1B inflam inh: inconclusive

What do the screens show for `CCn1c(/C=C/c2ccccc2)nc2ccccc2c1=O`?
TDP1 cell CPT: inconclusive; HT1080NT lethal: -4%; DT40 TDP1 no CPT: inconclusive; HT1080 IDH1KD tx: -13%; IL-1B inflam inh: -23

How did CC12CCC(C/C1=N/OC(=O)c1cccc([N+](=O)[O-])c1)C2(C)C (stereo unspecified) do in these assays?
TDP1 cell CPT: -15%; HT1080NT lethal: 0%; DT40 TDP1 no CPT: -20%; HT1080 IDH1KD tx: -2%; IL-1B inflam inh: 21

What do the screens show for `Cc1ccc(Nc2cc(C)nc(-n3nc(C)cc3C)n2)cc1`?
TDP1 cell CPT: 3.3µM*; DT40 TDP1 no CPT: 3.7µM*

Results for N=c1n(Cc2ccccc2)c2ccccc2n1Cc1ccccc1 ?
TDP1 cell CPT: 18µM*; HT1080NT lethal: inconclusive; DT40 TDP1 no CPT: 21µM*; HT1080 IDH1KD tx: -25%

What do the screens show for `O=C(OCCN(C1=NS(=O)(=O)c2ccccc21)c1ccccc1Cl)c1ccc(Cl)cc1`?
TDP1 cell CPT: 18µM*; HT1080NT lethal: -16%; DT40 TDP1 no CPT: inconclusive; HT1080 IDH1KD tx: 0%; IL-1B inflam inh: 14

How did Cc1ccc(S(=O)(=O)N2CCCC(c3nnc4n3-c3ccccc3SC4)C2)cc1 (stereo unspecified) do in these assays?
TDP1 cell CPT: inconclusive; HT1080NT lethal: 0%; DT40 TDP1 no CPT: 15µM*; HT1080 IDH1KD tx: -1%; IL-1B inflam inh: -10

Results for CC(C)Oc1ccc(CNC(=S)Nc2ccccc2)cc1Cl ?
TDP1 cell CPT: inconclusive; HT1080NT lethal: 4%; DT40 TDP1 no CPT: inconclusive; HT1080 IDH1KD tx: 3%; IL-1B inflam inh: 4

Assay outcomes deposited in PubChem by National Center for Advancing Translational Sciences (NCATS).
